From PubChem BioAssay AID463173 (ICCB-Longwood Screening Facility, Harvard Medical School, 2010)
About 4,300 (8.3%) of roughly 52,000 compounds were called active. No stated cut-off is given here; in the data, active means survival mostly below about 52% (no sharp cut-off); inactive means mostly above about 56%. The entries come from a sample that favours actives as a whole.

Test system: DeltatarO mutant
Assay: S. aureus survival, RN4220 and DeltatarO strains – OD600, teichoic acid synthesis inhibitors, primary screen (AID 463173)
Settings: S. aureus RN4220 wild type/DeltatarO growth, OD600, 18 h, stronger effect = lower value, screened at 18.75 µg/mL (by protocol)

Compound	survival
CCc1cc2c(cc3c(=O)n(CC(=O)N4CCCCC4)nc(CC)n32)s1	77% (inactive)
O=C(c1ccc(F)cc1)n1nc(-c2cccnc2)nc1NCc1ccc(F)cc1	73% (inactive)
Cc1cccc(Cc2c(C)nc3c(-c4ccccc4)c(C)[nH]n3c2=O)c1	16% (active)
COc1ccc2oc(=O)c(-c3cn4c(n3)sc3cc(F)ccc34)cc2c1	76% (inactive)
COC(=O)CSc1nc2sc3c(c2c(=O)n1Cc1ccccc1)CCC(C(C)(C)C)C3 (stereo unspecified)	66% (inactive)
CCn1c(C)c(C)c2cc(C(=O)NCc3ccc(OC)cc3OC)ccc21	70% (inactive)
O=C(NCCC1=CCCCC1)C1CCN(C(=O)N2CCOc3ccccc32)CC1	72% (inactive)
Cc1ccc(C)c(C(=O)N2CCC(c3nc4c(nnn4Cc4ccccc4)c(=O)[nH]3)CC2)c1	39% (active)
O=C(CSc1nccn1Cc1ccccc1)Nc1nc2ccccc2s1	117% (inactive)
Cc1ccc(C)c(N2CCN(C(=O)c3ccc4c(=O)n(CCc5ccccc5)c(=O)[nH]c4c3)CC2)c1	55% (active)
COc1ccc(CNC(=O)c2cc3c(=O)n(C)c4ccccc4c3n2C)c(OC)c1	50% (inactive)
COc1ccccc1-n1c(=O)c2c3c(sc2n(Cc2ccccc2F)c1=O)CN(C(C)=O)CC3	120% (inactive)
Cc1ccc2c(=O)cc(C(=O)N(Cc3ccc(C(C)(C)C)cc3)C3CCS(=O)(=O)C3)oc2c1 (stereo unspecified)	35% (active)
O=C(CSc1nc(-c2ccc(F)cc2)[nH]c1-c1ccccc1)NCC1CCCO1 (stereo unspecified)	82% (inactive)
COc1ccccc1N1CCN(c2ncnc3c2cnn3-c2ccc(C)cc2)CC1	91% (inactive)
CCc1nn2c(=O)c(S(=O)(=O)Nc3cccc(F)c3)c(C)nc2s1	70% (inactive)
Cc1ccc(S(=O)(=O)c2nc(-c3ccccc3Cl)oc2N2CCCCCC2)cc1	25% (active)
O=c1c2oc3ccccc3c2n(Cc2ccccc2F)c(=O)n1Cc1ccccc1	46% (active)
CN(C)S(=O)(=O)N(CC(=O)NCCSCc1cccc(Cl)c1)c1ccccc1	57% (inactive)
CCOc1ccc(-c2nonc2NC(=O)c2ccc(C)cc2)cc1OCC	100% (inactive)
Cn1c(=O)c2c(c3ccccc31)OC(=O)CC2c1ccc(C(F)(F)F)cc1 (stereo unspecified)	61% (inactive)
COc1cccc(-n2c(-c3ccco3)nc3c(cnn3-c3ccc(C)cc3)c2=O)c1	52% (active)
CN1CCN(c2ncc3c(n2)CCN(Cc2cc(Br)cs2)C3)CC1	109% (inactive)

Compound	survival
COc1ccc(-n2c(/C=C/c3cc(OC)c(OC)cc3OC)nc3cc4ccccc4cc3c2=O)cc1Cl	115% (inactive)
Cc1ccc(C)c(NC(=O)CCNS(=O)(=O)c2ccc3c(c2)CCCC(=O)N3)c1	-4% (active)
CCCn1c(CN2CCN(c3ccc(OC)cc3)CC2)nc2c1c(=O)[nH]c(=O)n2C	91% (inactive)
CCC(=O)OCCN1C(=O)c2ccccc2C1=O	91% (inactive)
Cc1cccc(-c2cc(-c3ccccc3)nc(SCC(=O)Nc3ccccc3)c2C#N)c1	67% (inactive)
COc1ccc(OC)c(NC(=O)CSC2=Nc3ccccc3C3=NC(CC(=O)NCc4ccc(F)cc4)C(=O)N23)c1 (stereo unspecified)	52% (active)
Cc1cccc(N2CCN(C(=O)Cn3c(-c4cccs4)cc4ccccc43)CC2)c1C	78% (inactive)
CCOc1ccc(C(=O)Nc2cccc(-c3nc4cc(Cl)cc(Cl)c4o3)c2)cc1	84% (inactive)
CCCCOc1ccc(C2c3c(-c4ccccc4O)n[nH]c3C(=O)N2Cc2ccncc2)cc1OC (stereo unspecified)	61% (inactive)
Cc1ccc2ncc(C(=O)c3ccc(C)c(C)c3)c(S(=O)(=O)c3ccccc3)c2c1	70% (inactive)
CCN(c1ccc(C)cc1)S(=O)(=O)c1nnc(NC(=O)C2CCCCC2)s1	109% (inactive)
O=C(NCCCN1CCCCC1)c1ccc2c(c1)sc1nc(-c3ccc(F)cc3)cn12	53% (active)
CCc1nc2ccccc2n1CC(C)C(=O)O (stereo unspecified)	96% (inactive)
Cc1nn2c(C)c(C(=O)NCC(C)c3ccccc3)cnc2c1-c1ccccc1 (stereo unspecified)	101% (inactive)
Cc1cc(C)cc(NC(=O)CCn2cnc3ccccc3c2=O)c1	77% (inactive)
CCCCNc1nc(Oc2ccc(=O)n(C)n2)nc(N2CCOCC2)n1	81% (inactive)
Cc1ccc(S(=O)(=O)Nc2cc(Cl)c3oc4c(c3c2)CCCC4)cc1	117% (inactive)
COc1ccc(OCC(=O)N2CCc3ccccc3C2)cc1	80% (inactive)
CCOc1ccc(OCC)c(NC(=O)c2cnc3c(-c4ccccc4)c(C)nn3c2C)c1	91% (inactive)
O=c1ccnc(NCCc2ccccc2)[nH]1	104% (inactive)
CCOc1ccc(-n2c(SC(C)C(=O)OC)nc3c([nH]c4ccccc43)c2=O)cc1 (stereo unspecified)	0% (active)
Cc1ccc(C2c3c(-c4ccccc4O)n[nH]c3C(=O)N2CCCO)cc1 (stereo unspecified)	58% (inactive)
COc1cccc(C(=O)COC(=O)c2cc(-c3cccs3)nc3ccccc23)c1	54% (inactive)

Compound	survival
O=C(c1[nH]c2ccccc2c1Sc1ccc(Cl)cc1)N1CCCCC1	11% (active)
Cc1ccc(Nc2c(-c3ccc(C)cc3)nc3ccc(C)cn23)cc1	117% (inactive)
Cc1nc(SCC(=O)Nc2ccc(Br)cc2)[nH]c(=O)c1Cc1ccccc1	59% (inactive)
COc1ccc(Cn2c(CCC(=O)NCc3ccc(Cl)cc3)nc3cccnc32)cc1	112% (inactive)
CCOc1ccc(CNS(=O)(=O)c2ccc3c(c2)CCCN3C(C)=O)cc1	93% (inactive)
COc1ccc(N2CC(NC(=O)C3CC3)CC2=O)cc1OC (stereo unspecified)	73% (inactive)
CCOC(=O)c1c(Oc2ccc(OC)cc2)nnc(-c2ccccc2)c1-c1ccccc1	75% (inactive)
CCCCn1c(SCC(=O)Nc2ccc(OCC)cc2)nc2ccsc2c1=O	130% (inactive)
Cc1ccc(-c2nnn(CC(=O)N(Cc3ccccc3)C(C(=O)NC3CCCC3)c3ccco3)n2)cc1 (stereo unspecified)	64% (inactive)
CCc1cc(C(=O)NC(C)c2ccccc2)no1 (stereo unspecified)	60% (inactive)
CC1CCN(C(=O)c2ccc3c(c2)N(Cc2ccccc2F)C(=O)c2ccccc2S3(=O)=O)CC1	80% (inactive)
Cc1ccc(CNc2cc(C)nc3nc(-c4ccc(C)cc4)nn23)cc1	69% (inactive)
O=C(Cn1ncc2c3ccccc3n(Cc3ccc(F)cc3)c2c1=O)NC1CCCCCC1	80% (inactive)
O=C(Cn1ncc2c3ccccc3n(Cc3ccccc3F)c2c1=O)N1CCCCC1	120% (inactive)
COc1cccc(CNC(=O)CCc2c(C)nc3c4c(C)cc(C)nc4nn3c2C)c1	80% (inactive)
Cc1ccc(S(=O)(=O)N2CCN(S(=O)(=O)c3ccc(C)cc3)CC2)cc1	96% (inactive)
O=C(NCCN1CCCC1)c1ccc(Cl)cc1	98% (inactive)
CCCC(C(=O)NC1CCCC1)N(C(=O)Cn1nnc(-c2ccc(C)o2)n1)c1ccccc1 (stereo unspecified)	89% (inactive)
CCOc1no[n+]([O-])c1-c1ccccc1	90% (inactive)
Oc1ccc(Br)cc1C1CC(c2ccccc2)=NC(c2ccco2)N1 (stereo unspecified)	1% (active)
CCc1ccc(NC(=O)N2CCOc3ccc(Cl)cc32)cc1	65% (inactive)
O=C(Nc1nc2n(n1)C(c1ccccc1)C=C(c1ccccc1)N2)c1ccc(Cl)c([N+](=O)[O-])c1 (stereo unspecified)	63% (inactive)
CCOC(=O)c1c(NC(=O)Cn2nnc3ccccc32)sc2c1CCC(C)C2 (stereo unspecified)	64% (inactive)

Compound	survival
O=S(=O)(NCC(c1cccs1)S(=O)(=O)c1ccccc1)c1ccccc1 (stereo unspecified)	115% (inactive)
Fc1cccc(CSc2ccc(-c3cccs3)nn2)c1	94% (inactive)
Cc1ccc(CNc2ncnc3c2cnn3-c2ccc(C)cc2C)cc1	77% (inactive)
CN1C(C(=O)Nc2ccc(F)cc2F)=CC(c2ccc3c(c2)OCO3)=NS1(=O)=O	68% (inactive)
O=C(O)c1ccccc1C(=O)Nc1cccnc1	89% (inactive)
Cc1cc(C)cc(NC(=O)Cn2nnc(C(=O)Nc3cc(C)cc(C)c3)c2N)c1	74% (inactive)
Cn1c(=O)c2c(nc(NCc3ccccc3)n2Cc2ccc(Cl)c(Cl)c2)n(C)c1=O	42% (inactive)
CCCn1c(N)nc2c1c(=O)[nH]c(=O)n2C	71% (inactive)
Cc1ccc(N(CC(=O)N2CCN(c3cccc(C)c3C)CC2)S(=O)(=O)c2c(C)nn(C)c2C)cc1	75% (inactive)
O=C(NCCc1nc2ccccc2n1CCOc1ccc(Cl)cc1)C1CCCCC1	36% (active)
COc1ccc(Nc2nc(-c3ccccc3F)nc3ccccc23)cc1OC	99% (inactive)
CCc1ccc(-n2nc(CO)c(C(=O)NCc3cccnc3)n2)cc1	51% (inactive)
CCOc1ccc(-n2cc(-c3ccccc3)c3c(N4CCC(C)CC4)ncnc32)cc1	90% (inactive)
Cc1ccc(-c2nn3c(C)nnc3c3ccccc23)cc1S(=O)(=O)NC(C)(C)CO	74% (inactive)
Cc1ccccc1-c1nc(CNC(=O)NC2CCCCC2)c(C)o1	67% (inactive)
CC(C)c1ccc(/C=C(\C#N)c2nc(-c3ccc(O)cc3)cs2)cc1	-1% (active)
COc1ccc(NC(=O)c2cc(-c3ccc(F)cc3)no2)cc1OC	71% (inactive)
O=C(C1CC1)N1CCc2cc(Br)cc(S(=O)(=O)N3CCN(c4cccc(Cl)c4)CC3)c21	62% (inactive)
O=C(COc1ccc(F)cc1)Nc1nnc(S(=O)(=O)N2CCCC2)s1	39% (active)
CC1CCCCN1CCCNC(=O)c1cc(Sc2ccc(Cl)cc2)nc2ccccc12 (stereo unspecified)	94% (inactive)
Cc1ccc(Cl)cc1NC(=O)CSc1nc2ccccc2c2nc(-c3ccccc3)nn12	113% (inactive)
CCc1ccccc1NC(=O)CN1C(=O)C2CCCN2c2ccc(S(=O)(=O)N(CC)CC)cc21 (stereo unspecified)	72% (inactive)
